From PubChem BioAssay
Several values for one entry are separate records, joined by “and”; a condition that tells them apart may be missing. Equal entries are not always repeated. Records with an inconclusive call do not appear. The source holds several records for some structures; these can differ, active in one and inactive in another. Activity calls are given as the source filed them.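 How the source made its calls, unless noted: active means mean z-score across replicates of 1.96 or higher in either the MELAS or the Rieske mutant cell line; inactive means the rest.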

Columns and labels:
[1] = viability loss in pontine glioma line – cell-based, SU-DIPG-XXV, MIPE5.0, CellTiter-Glo, qHTS, dose response (AID 1347065; cut-off not given, nearly all actives have AC50 up to about 26 µM;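 further: cells exposed to compound for 48 hours before ATP readout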); conditions: CellTiter-Glo ATP luminescence
[2] = SU-DIPG-VI glioma cell viability, MIPE4.0 library, CellTiter-Glo luminescence, qHTS (AID 1347066; cut-off not given, nearly all actives have AC50 up to about 30 µM;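 further: cells exposed to compound for 48 hours before readout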); conditions: CellTiter-Glo ATP luminescence
[3] = JHH-DIPG-1 glioma cell viability, MIPE5.0 library, CellTiter-Glo luminescence, qHTS (AID 1347067; cut-off not given, nearly all actives have AC50 up to about 26 µM;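 further: cells exposed to compound for 48 hours before readout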); conditions: JHH-DIPG-1 glioma viability, CellTiter-Glo ATP luminescence
[4] = SU-DIPG-XXV glioma cell viability, MIPE5.0 library, qHTS (AID 1347068; cut-off not given, nearly all actives have IC50 up to about 30 µM;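 on IC50: cells exposed to compound for 48 hours before viability readout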)
[5] = phospholipid biosynthesis inhibitors in animal cells, primary screen, cell-based, LOPAC library, screen 4 (AID 1347384; call rule not given here); conditions: phospholipid biosynthesis inhibition screen, at 10 µM
[6] = survival rescue of mitochondrial mutant cells in low glucose, primary screen, MELAS cybrids, Rieske KO mouse fibroblasts, CellTiter-Glo (AID 1508586);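 further: z relative to plate mean and SD of compound and empty wells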
[7] = molecular target: NAD(+) hydrolase SARM1 (Homo sapiens) (UniProt Q6SZW1); assay: SARM1 TIR NADase inhibitors, cell lysate, NAD-Glo luminescence (AID 1508614;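 active means compound whose remaining NAD level is above about 45 nM, limit read from the data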); conditions: SAM-TIR HEK293T lysate NADase, at 1 µM, stronger effect = higher value
[8] = molecular target: Mitogen-activated protein kinase 7 (Homo sapiens) (UniProt Q13164); assay: ERK5 transactivation activators in reporter cells, primary screen, cell-based, HTS (AID 1508626;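 active means luciferase signal above three times the same-plate solvent-only control wells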;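 further: luciferase driven by Gal4-ERK5 fusion binding five Gal4 sites before minimal TATA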); conditions: HeLa Gal4-ERK5 transactivation, 18 h, at 5 µM, stronger effect = higher value
[9] = viability rescue of complex I mutant cybrids, primary screen, cell-based, galactose medium, ATP luminescence (AID 1645843;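 active means z-score of at least 1.8 in each of two replicates, scored against plate mean and spread of sample wells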;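 further: positive z means more ATP and so rescue of galactose-driven cybrid death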); conditions: complex I mutant cybrid cells, 72 h, stronger effect = higher value
[10] = modifiers of HSF1 nuclear foci, imaging, Selleck Cancer Library (AID 1347162; in the data active means plate-normalised HSF1 focus index below about 0.46); conditions: human cells, at 10 µM; SSMD: measured here: HSF1 foci SSMD mean; cell count: measured here: cell number; plate-normalised HSF1 focus index: stronger effect = lower value
[11] = MELAS cybrid survival, CellTiter-Glo 48 h, stronger effect = higher value
[12] = Rieske KO mouse fibroblast survival, CellTiter-Glo 72 h

Mitogen-activated protein kinase 7 (Homo sapiens), sequence (Q13164 whole entry, looked up, the tested form may be a part): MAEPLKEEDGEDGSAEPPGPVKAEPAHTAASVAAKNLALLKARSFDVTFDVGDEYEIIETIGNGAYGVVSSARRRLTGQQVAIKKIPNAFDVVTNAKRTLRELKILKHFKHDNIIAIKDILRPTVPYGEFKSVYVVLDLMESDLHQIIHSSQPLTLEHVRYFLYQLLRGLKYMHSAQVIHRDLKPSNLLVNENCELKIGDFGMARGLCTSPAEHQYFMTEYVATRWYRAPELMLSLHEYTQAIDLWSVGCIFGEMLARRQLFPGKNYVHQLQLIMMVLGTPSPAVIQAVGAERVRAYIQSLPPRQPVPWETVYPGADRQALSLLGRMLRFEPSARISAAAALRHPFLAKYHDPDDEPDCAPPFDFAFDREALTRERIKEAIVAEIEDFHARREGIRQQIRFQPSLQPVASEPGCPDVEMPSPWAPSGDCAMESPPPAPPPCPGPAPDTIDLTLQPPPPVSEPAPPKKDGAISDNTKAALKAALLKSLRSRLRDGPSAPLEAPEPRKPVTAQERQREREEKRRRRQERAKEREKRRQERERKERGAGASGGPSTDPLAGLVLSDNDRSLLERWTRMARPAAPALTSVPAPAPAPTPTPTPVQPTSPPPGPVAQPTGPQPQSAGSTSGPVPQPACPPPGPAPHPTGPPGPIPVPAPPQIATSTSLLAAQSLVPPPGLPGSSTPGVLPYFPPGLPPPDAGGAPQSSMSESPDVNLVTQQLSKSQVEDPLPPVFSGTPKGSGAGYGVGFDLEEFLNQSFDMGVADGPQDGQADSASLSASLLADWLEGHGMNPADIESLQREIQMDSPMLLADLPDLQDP
NAD(+) hydrolase SARM1 (Homo sapiens), sequence (Q6SZW1 whole entry, looked up, the tested form may be a part): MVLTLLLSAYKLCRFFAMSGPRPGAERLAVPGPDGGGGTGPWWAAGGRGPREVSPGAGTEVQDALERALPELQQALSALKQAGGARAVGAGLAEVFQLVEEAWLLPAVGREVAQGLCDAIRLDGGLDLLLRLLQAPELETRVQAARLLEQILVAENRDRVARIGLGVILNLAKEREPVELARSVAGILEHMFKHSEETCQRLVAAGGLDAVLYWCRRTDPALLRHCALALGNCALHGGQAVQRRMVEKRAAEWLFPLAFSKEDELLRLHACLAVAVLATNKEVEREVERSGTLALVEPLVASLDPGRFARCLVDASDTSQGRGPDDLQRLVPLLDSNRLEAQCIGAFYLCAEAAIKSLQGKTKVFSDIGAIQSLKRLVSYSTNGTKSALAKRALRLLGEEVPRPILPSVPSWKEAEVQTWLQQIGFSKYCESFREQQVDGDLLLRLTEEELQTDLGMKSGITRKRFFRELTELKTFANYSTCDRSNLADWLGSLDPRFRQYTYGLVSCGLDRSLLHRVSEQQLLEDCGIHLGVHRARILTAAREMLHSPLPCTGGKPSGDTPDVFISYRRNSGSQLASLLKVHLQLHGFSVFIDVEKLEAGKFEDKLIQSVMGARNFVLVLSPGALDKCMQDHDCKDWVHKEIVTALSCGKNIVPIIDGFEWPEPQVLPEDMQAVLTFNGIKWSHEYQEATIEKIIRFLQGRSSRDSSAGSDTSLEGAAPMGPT

SMILES	outcome [1]	outcome [2]	outcome [3]	outcome [4]	outcome [5]	z-score [6, 11]	z-score [6, 12]	remaining NAD [7]	luciferase signal [8]	z-score [9]	AC50 [1]	AC50 [2]	AC50 [3]	IC50 [4]	SSMD [10]	cell count [10]	plate-normalised HSF1 focus index [10]
CN1CCC(=C2c3ccccc3CC(=O)c3sccc32)CC1	inactive	inactive	inactive	inactive	inactive	-0.303 (inactive) and -0.251 (inactive) and -0.573 (inactive)	-0.862 and -0.369 and 0.333	10 nM (inactive)	76 AU (inactive)	–	–	–	–	–	–	–	–
NS(=O)(=O)c1cc2c(cc1Cl)NC(C(Cl)Cl)NS2(=O)=O (configuration not stated)	inactive	inactive	inactive	inactive	–	-0.307 (inactive) and 0.588 (inactive) and 0.372 (inactive)	0.662 and 0.211 and -0.506	10 nM (inactive)	48 AU (inactive)	-0.19 (inactive)	–	–	–	–	–	–	–
NC(=O)OCC(COC(N)=O)c1ccccc1	inactive	inactive	inactive	inactive	inactive	0.426 (inactive) and -0.303 (inactive)	0.386 and -0.256	–	112 AU (inactive)	0.13 (inactive) and 0.59 (inactive) and 0.445 (inactive)	–	–	–	–	–	–	–
COc1cccc2c1C(=O)c1c(O)c3c(c(O)c1C2=O)C[C@@](O)(C(=O)CO)C[C@@H]3O[C@H]1C[C@H](N)[C@H](O)[C@H](C)O1	–	–	–	–	–	0.616 (inactive) and 7.1 (active)	-1.64 and -0.526	10 nM (inactive)	32 AU (inactive)	-0.63 (inactive) and -2.04 (inactive)	1180 nM (active)	2350 nM (active)	1050 nM (active)	7420 nM (active)	-18.3	7010	0.0593 (active)
NC(=O)c1ncn([C@@H]2O[C@H](CO)[C@@H](O)[C@H]2O)n1	inactive	inactive	inactive	inactive	inactive	-1.67 (inactive) and -1.08 (inactive)	-1.02 and -1.08	10 nM (inactive)	36 AU (inactive)	0.88 (inactive) and 1.56 (inactive)	–	–	–	–	–	–	–
CN1C(C(=O)Nc2ccccn2)=C(O)c2sccc2S1(=O)=O	inactive	inactive	inactive	inactive	–	-0.378 (inactive) and 0.116 (inactive) and -0.742 (inactive)	0.123 and -0.0171 and -1.25	10 nM (inactive)	180 AU (inactive)	-0.07 (inactive)	–	–	–	–	–	–	–
COc1ccc(CCN(C)CCCC(C#N)(c2ccc(OC)c(OC)c2)C(C)C)cc1OC (configuration not stated)	inactive	inactive	inactive	inactive	inactive	-1.23 (inactive) and 0.18 (inactive) and -0.391 (inactive)	-2.03 and 0.282 and -0.248	10 nM (inactive)	96 AU (inactive)	–	–	–	–	–	–	–	–
CC1(C)NC(=O)N(c2ccc([N+](=O)[O-])c(C(F)(F)F)c2)C1=O	inactive	inactive	inactive	inactive	inactive	1.34 (inactive)	-0.252	10 nM (inactive)	100 AU (inactive)	-0.59 (inactive) and -0.55 (inactive)	–	–	–	–	–	–	–
